We go through 88 molecules from PubChem BioAssay AID652197 (Broad Institute, 2013).

As a reminder, the inhibition is the drop in the measured response relative to a control, in per cent.

“And” between values parts separate entries of the source, which are not always exact repeats. Identical values can stand only once. Screen size: about 340,000 compounds; about 500 (0.15%) were called active. What follows is part of a selection rich in actives, with near analogues and random picks from the rest. A number with no mark means an inactive call.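 The calls were made as follows: active = mean replicate inhibition of at least 30%, or all replicates individually reaching that 30% level; inactive = mean below 30% and not every replicate reaching it.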

Endoplasmic reticulum aminopeptidase 1 (Homo sapiens), sequence (Q9NZ08 whole entry, looked up): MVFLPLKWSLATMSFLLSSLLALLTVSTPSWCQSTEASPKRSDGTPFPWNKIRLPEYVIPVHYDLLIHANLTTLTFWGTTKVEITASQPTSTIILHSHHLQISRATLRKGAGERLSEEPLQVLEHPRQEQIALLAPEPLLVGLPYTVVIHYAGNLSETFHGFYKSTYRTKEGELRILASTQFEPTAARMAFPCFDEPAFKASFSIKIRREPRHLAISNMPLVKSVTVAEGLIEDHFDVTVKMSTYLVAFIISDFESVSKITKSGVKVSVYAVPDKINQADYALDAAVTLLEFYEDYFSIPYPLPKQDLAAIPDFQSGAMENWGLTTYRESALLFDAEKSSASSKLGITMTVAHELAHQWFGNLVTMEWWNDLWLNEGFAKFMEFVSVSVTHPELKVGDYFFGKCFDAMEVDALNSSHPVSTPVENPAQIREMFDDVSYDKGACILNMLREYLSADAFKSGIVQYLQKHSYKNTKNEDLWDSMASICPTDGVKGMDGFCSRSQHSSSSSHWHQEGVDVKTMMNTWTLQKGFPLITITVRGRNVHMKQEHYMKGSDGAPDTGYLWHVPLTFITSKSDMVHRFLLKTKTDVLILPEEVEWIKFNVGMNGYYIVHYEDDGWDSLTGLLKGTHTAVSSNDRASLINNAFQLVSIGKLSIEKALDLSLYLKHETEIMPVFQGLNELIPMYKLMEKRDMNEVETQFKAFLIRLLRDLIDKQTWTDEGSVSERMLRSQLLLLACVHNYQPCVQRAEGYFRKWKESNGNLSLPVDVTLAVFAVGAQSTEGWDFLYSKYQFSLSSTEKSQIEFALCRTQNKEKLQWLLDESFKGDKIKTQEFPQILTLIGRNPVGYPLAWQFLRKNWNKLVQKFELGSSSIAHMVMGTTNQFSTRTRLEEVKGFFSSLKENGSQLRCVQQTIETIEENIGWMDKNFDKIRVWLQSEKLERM

The assay has as its target Endoplasmic reticulum aminopeptidase 1 (Homo sapiens) (UniProt Q9NZ08). Description: inhibition of ERAP1 peptide trimming enzyme – biochemical, single point, plate reader, primary screen (AID 652197).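 Also: 0% = neutral control wells and 100% = L-leucinethiol positive control wells.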 As to conditions: recombinant ERAP1, Leu-AMC fluorescence, 60 min; at 10.7 µM; hits give high values.
On to `CO[C@@H]1CN(C)C(=O)c2cc(NC(=O)NC3CCCC3)ccc2OC[C@H](C)NC[C@H]1C`, for which the inhibition was 1.04%. With `CCC(=O)N(CCc1ccccc1)Cc1cc2cc(C)ccc2[nH]c1=O`, the inhibition is -2.61%. Consider `COc1ccc(-c2ccc([C@@H]3[C@H](CN(C)S(C)(=O)=O)N[C@@H]3CO)cc2)cc1`, for which the inhibition is -0.559%. To `CC(C)NC(=O)N1CCCCN2[C@@H](CO)[C@@H](c3ccc(C#Cc4ccccc4)cc3)[C@@H]2C1` belongs 0.974%. To `COc1ccc(CC(=O)NCc2nnc(SCC(=O)Nc3nccs3)n2C)cc1` belongs 1.32%; to `CN1CCN(C(=O)C[C@H]2CC[C@H]3[C@@H](COC[C@H](O)CN3CC3CCCC3)O2)CC1`, 1.07%.

Take `O=C(C[C@@H]1CC[C@@H]2[C@H](COC[C@H](O)CN2C(=O)c2ccncc2)O1)NCc1cc(F)cc(F)c1`: the inhibition was -4.11%.

On to `C[C@@H]1CN([C@@H](C)CO)C(=O)c2cc(NC(=O)Nc3ccc(F)cc3)ccc2O[C@H]1CN(C)CC1CCCCC1`, for which the inhibition was -0.385%. In the case of `O=C(NCC1CC1)[C@@H]1[C@@H](CO)[C@@H]2Cn3c(ccc(C4=CCCC4)c3=O)[C@H]1N2CCC(F)(F)F`, the inhibition was 6.29%.

Turning to `CCCc1cn(CC[C@@H]2CC[C@H](NS(=O)(=O)c3ccccc3Cl)[C@H](CO)O2)nn1`, the inhibition is 4.02%.

As for `O=C(Nc1cc(F)ccc1F)N1C[C@H]2[C@@H](c3ccccc31)[C@@H](CO)N2CC1CCCC1`, the inhibition was -1.13%. With `COc1ccc(NC(=O)N2CC(=O)N3[C@H](CO)[C@@H](c4ccc(C#CCC5CCCC5)cc4)[C@H]3C2)cc1`, the inhibition is -1.79%. `C[C@@H]1CN([C@H](C)CO)C(=O)Cc2cc(NC(=O)CCC(F)(F)F)ccc2O[C@@H]1CN(C)CC1CCCCC1`: the inhibition was 0.143%. On to `O=C(Cc1ccccc1)N1C[C@@H]2[C@H](c3ccccc31)[C@@H](CO)N2C(=O)C1CCOCC1`, for which the inhibition is -0.84%. For `C[C@H]1CN([C@@H](C)CO)C(=O)c2cc(NS(=O)(=O)c3cccs3)ccc2O[C@@H]1CN(C)C(=O)Nc1ccccc1`, the inhibition was -2.47%. With `C[C@@H]1CN([C@H](C)CO)C(=O)c2cc(NS(=O)(=O)c3cn(C)cn3)ccc2O[C@@H](C)CCCCO[C@H]1CN(C)C`, the inhibition was 11.1%. With `COCCNC(=O)Nc1ccc2nc(-c3ccco3)c(-c3ccco3)nc2c1` the figure was 30.5% (active); with `O=C(Nc1cccc(Cl)c1)N[C@@H]1CC[C@@H](CCNC(=O)C2CCOCC2)O[C@@H]1CO`, -1.57%; with `CO[C@@H]1CC[C@@H]2CCOc3c(C#N)cccc3C(=O)N(C)C[C@@H](OC)[C@@H](C)C(=O)N(C)C[C@H]1O2`, -3.74%. For the molecule `C[C@H]1CN([C@@H](C)CO)C(=O)c2cc(NC(=O)Cn3cnnn3)ccc2O[C@H]1CN(C)S(C)(=O)=O`, the inhibition is -0.7%.

In the case of `O=C(C[C@H]1CC[C@H]2[C@@H](COC[C@@H](O)CN2Cc2nccs2)O1)NCc1ccccc1Cl`, the inhibition was 0.949%. To `CCCc1nc(-c2cc3cc(C)ccc3[nH]c2=O)no1` belongs 55.1% (active); to `COc1ccc(S(=O)(=O)N(C)C[C@@H]2Oc3ccc(NC(=O)C4CC4)cc3CC(=O)N([C@@H](C)CO)C[C@H]2C)cc1`, -1.45%; to `O=C(Cc1ccccc1)N1CC[C@@H]2[C@H](CO)Nc3ccc(-c4ccccc4)cc3[C@@H]21`, 4.96%. With `O=C(C[C@@H]1C=C[C@H](NC(=O)Nc2ccccc2F)[C@H](CO)O1)NCc1ccc(F)cc1` the figure was -4.09%; with `O=C(C[C@H]1C[C@@H]2c3cc(NS(=O)(=O)c4ccc(F)cc4)ccc3O[C@@H]2[C@H](CO)O1)NCc1cccc(F)c1`, -2.83%. To `O=C(Nc1ccccc1F)N1CC(=O)N2[C@H](C1)[C@@H](c1ccc(C#CC3CC3)cc1)[C@@H]2CO` belongs -0.691%.

As to `CO[C@H]1CN(C)C(=O)c2ccc(NC(=O)C3CC3)cc2OC[C@@H](C)N(C(=O)CN2CCOCC2)C[C@H]1C`, the inhibition was 5.08%. With `C[C@@H](NC(=O)C[C@H]1C[C@@H]2c3cc(NC(=O)C4CCC4)ccc3O[C@@H]2[C@@H](CO)O1)c1ccccc1` the figure was -1.46%; with `Cc1noc(C)c1S(=O)(=O)Nc1cccc2c1O[C@@H](CN(C)S(=O)(=O)c1cn(C)cn1)[C@@H](C)CN([C@H](C)CO)C2=O`, 1.15%; with `CCCN1C[C@H](C)[C@@H](OC)CN(C)C(=O)c2ccc(NC(=O)c3cnccn3)cc2OC[C@H]1C`, 4.52%. Regarding `C[C@H](CO)N1C[C@H](C)[C@H](CN(C)C(=O)c2ccccc2)OCCCC[C@H](C)Oc2ccc(N(C)C)cc2C1=O`, the inhibition was 1.85%. For `O=C(CCN1CCCCC1)NCC[C@H]1CC[C@@H](NC(=O)C2CCOCC2)[C@H](CO)O1`, the inhibition was 3.14%. To `CCCNC(=O)C[C@H]1C[C@H]2c3cc(NC(=O)COC)ccc3O[C@H]2[C@H](CO)O1` belongs 0.774%; to `C[C@H]1CN([C@@H](C)CO)C(=O)Cc2cc(NC(=O)Cn3cnnn3)ccc2O[C@H]1CN(C)CC1CC1`, 2.17%; to `Cc1ccc(S(=O)(=O)Nc2ccc3c(c2)C(=O)N([C@@H](C)CO)C[C@@H](C)[C@H](CN(C)C(=O)NC(C)C)OCCCC[C@H](C)O3)cc1`, -4.09%. `CCC(CC)NC(=O)/C=C/c1cccc([N+](=O)[O-])c1`: the inhibition is 4.03%. With `NCC[C@H]1CC[C@H](NC(=O)C2CC2)[C@@H](CO)O1` the figure was 2.22%; with `O=C(N[C@H]1C=C[C@@H](CC(=O)N2CCc3ccccc3C2)O[C@@H]1CO)C1CCOCC1`, -0.073%; with `CNC(=O)C[C@@H]1CC[C@@H]2[C@H](COC[C@@H](O)CN2S(=O)(=O)c2ccccc2Cl)O1`, 0.052%. In the case of `Cc1nc2ccc(N)nc2nc1C`, the inhibition is 31.2% (active). To `Cc1nc(N2[C@H](CO)[C@H](c3ccccc3)[C@H]2CNCC2CCC2)sc1C` belongs 2.07%; to `Cc1ccc(S(=O)(=O)Nc2ccc3c(c2)C(=O)N([C@H](C)CO)C[C@@H](C)[C@@H](CN(C)S(C)(=O)=O)OCCCC[C@@H](C)O3)cc1`, 3.3%.

On to `CCC(=O)N[C@H]1CC[C@@H](CC(=O)NCC2CC2)O[C@@H]1CO`, for which the inhibition was -1.77%.

As to `CO[C@@H]1CN(C)C(=O)c2cc(NC(=O)NC3CCCCC3)ccc2OC[C@@H](C)N(C(C)=O)C[C@H]1C`, the inhibition was 1.39%. With `CN(c1ccccc1)S(=O)(=O)c1cc(C(=O)OCC(=O)N2CCN(C(=O)c3ccco3)CC2)ccc1Cl` the figure was 60.1% (active); with `C[C@H]([C@@H](O)[C@@H](O)[C@@H](C)C(C)(C)C)[C@H]1CC[C@H]2C3CC[C@H]4C[C@H](OS(=O)(=O)O)[C@@H](OS(=O)(=O)O)C[C@]4(C)[C@H]3CC[C@]12C` (stereo partly drawn), 51.7% (active). To `O=C(C[C@@H]1C=C[C@H](NC(=O)C2CCC2)[C@@H](CO)O1)NCC1CC1` belongs 0.604%; to `COc1ccc2c3c(n(C)c2c1)[C@H](CO)N(C(=O)NC(C)C)CC31CCN(C(=O)NC(C)C)CC1`, -0.444%. With `Cc1ccc(-c2ccc(C3[C@H]4CNC[C@@H]3N4S(=O)(=O)c3ccccc3C)cc2)cc1` (stereo partly drawn) the figure was 1.57% and -0.081%. `CN(C)C(=O)c1cccc(-c2ccc([C@H]3[C@H]4CN(C(=O)Cc5ccccc5)CC(=O)N4[C@H]3CO)cc2)c1`: the inhibition was 1.83%. To `Cc1ccc(CNC(=O)COC(=O)C2CCC2)cc1` belongs 1.31%; to `COc1ccc(C#Cc2cnc3c(c2)C(=O)N([C@H](C)CO)C[C@@H](C)[C@@H](CN(C)C(=O)CN(C)C)O3)cc1`, 6.88%; to `CO[C@@H]1CN(C)C(=O)c2ccc(NC(=O)Nc3c(C)noc3C)cc2OC[C@@H](C)N(C(=O)Nc2cccc(Cl)c2)C[C@H]1C`, -0.693%. To `C/C=C/c1ccc([C@H]2[C@@H](CO)N(C(=O)CN(C)C)C23CN(C(=O)C2CCCC2)C3)cc1` belongs -0.32%; to `C/C=C/c1ccc2c(c1)[C@H]1[C@H](CCN1S(=O)(=O)c1cn(C)cn1)[C@H](CO)N2`, -3.06%; to `O=C(C[C@@H]1C=C[C@H](NC(=O)CN2CCOCC2)[C@@H](CO)O1)NCc1cccc(F)c1`, 0.919%.

`N#C[C@@H]1[C@H](c2ccccc2-c2ccccc2F)[C@@H](CO)N1C(=O)C1CCOCC1`: the inhibition is 0.396%.

With `CC(=O)N1Cc2cc(C(=O)NCc3cc(F)cc(F)c3)nc(-c3cccc(C4=CCCC4)c3)c2[C@@H]1CCO`, the inhibition is 3.25%. To `O=C(O)c1[nH]c2ccccc2c1C(c1cccc(O)c1)c1c(C(=O)O)[nH]c2ccccc12` belongs 34.8% (active).

For `COc1ccc(C(=O)NCc2nnc(SCC(=O)NC3=NCCS3)n2C)cc1`, the inhibition is 1.94%. With `COc1cccc(NC(=O)N[C@H]2C=C[C@H](CC(=O)NCc3ccccn3)O[C@@H]2CO)c1` the figure was 6.83%. Consider `CN1CCN(C(=O)C[C@H]2CC[C@@H]3[C@H](COC[C@@H](O)CN3CC3CCCC3)O2)CC1`, for which the inhibition was 4.35%. To `O=C(N[C@H]1CC[C@@H](CCNS(=O)(=O)c2ccccc2)O[C@H]1CO)c1cccnc1` belongs -2.04%; to `C[C@H]1CCCCO[C@H](CN(C)C(=O)NC2CCCCC2)[C@@H](C)CN([C@@H](C)CO)C(=O)c2cc(NC(=O)Nc3ccc4c(c3)OCO4)ccc2O1`, -0.479%; to `C[C@@H]1CCCCO[C@@H](CN(C)Cc2ccc3c(c2)OCO3)[C@@H](C)CN([C@@H](C)CO)C(=O)c2cc(NC(=O)C3CCCCC3)ccc2O1`, -1.88%.

On to `COc1ccc(CCOC(=O)CNC(=O)c2ccc(Cl)cc2Cl)cc1`, for which the inhibition was 37.4% (active). With `C[N+](C)(C)CCNC(=O)c1cc[n+](Cc2ccccc2)c(/C=N/O)c1` the figure was 105% (active); with `COc1ccccc1S(=O)(=O)N[C@@H]1C=C[C@H](CC(=O)NCc2cccc(F)c2)O[C@H]1CO`, 0.371%.

As to `CCCC(=O)Nc1ccc2c(c1)OC[C@@H](C)N(CC1CCOCC1)C[C@H](C)[C@H](OC)CN(C)C2=O`, the inhibition was 6.53%. To `Cc1c(C)c2c(OCC(=O)NCCCO)cc3c(c2oc1=O)CCC(C)(C)O3` belongs 1.62%; to `CC(C)c1cn(CC[C@@H]2CC[C@@H](NC(=O)C3CC3)[C@H](CO)O2)nn1`, -4.66%. With `C[C@@H]1CCCCO[C@H](CN(C)C(=O)c2ccccc2)[C@H](C)CN([C@@H](C)CO)C(=O)c2cc(NC(=O)Nc3ccc4c(c3)OCO4)ccc2O1`, the inhibition is -5.55%. In the case of `O=C(c1ccc(F)cc1)N1CC(=O)N2[C@@H](CO)[C@@H](c3ccc(C#Cc4ccc(F)cc4)cc3)[C@@H]2C1`, the inhibition was -1.04%. To `O=C(C[C@H]1CC[C@H]2[C@@H](COC[C@@H](O)CN2C(=O)Nc2ccc(C(F)(F)F)cc2)O1)NC1Cc2ccccc2C1` belongs 3.19%. `COCCNC(=O)c1snc2ccc(Cl)cc12`: the inhibition was -4.43%. In the case of `CN1CCCc2nc(-c3ccccc3)ccc21`, the inhibition is 0.84%. Take `COc1ccc2c(c1)c(=Cc1ccc(N(C)C)cc1)c1cc(-c3ccccc3)[n+](C)n12`: the inhibition is 48.3% (active).

On to `COc1ccc(NC(=O)N(C)C[C@H]2Oc3ccc(N(C)C)cc3C(=O)N([C@@H](C)CO)C[C@H]2C)cc1`, for which the inhibition is 3.18%. `O=C(Nc1ccc(F)cc1)N[C@H]1CC[C@H](CCn2cc(C3(O)CCCC3)nn2)O[C@@H]1CO`: the inhibition is -1.65%.

As to `C[C@H](NC(=O)[C@@H]1[C@@H](CO)[C@@H]2Cn3c(ccc(-c4cccc(F)c4)c3=O)[C@@H]2N1C)c1ccccc1`, the inhibition is 5.74%.

Take `Cc1noc(C)c1S(=O)(=O)N(C)C[C@H]1Oc2c(NC(=O)c3cnccn3)cccc2C(=O)N([C@H](C)CO)C[C@H]1C`: the inhibition is 5.55%. `Cc1ccc(S(=O)(=O)Nc2ccc3c(c2)C(=O)N([C@@H](C)CO)C[C@@H](C)[C@H](CN(C)Cc2ccc(Cl)c(Cl)c2)OCCCC[C@@H](C)O3)cc1`: the inhibition was 0.461%. To `CCCN1C[C@H](C)[C@@H](OC)CN(C)C(=O)c2ccc(NC(=O)C3CCOCC3)cc2OC[C@@H]1C` belongs -1.27%; to `Cc1ccc(CCCOC(=O)C[N+]2(C)CCCCC2)cc1`, 30.8% (active); to `O=C1CNC[C@H]2[C@@H](c3ccc(C4=CCCC4)cc3)[C@@H](CO)N12`, -1.67%. `O=C(CN1C(=O)NC2(CCCCC2)C1=O)N1CCN(C(=O)c2cccs2)CC1`: the inhibition is 37.4% (active). For `Cc1ccc2nc3c(cc(C(=O)NCCc4ccccc4)c(=N)n3CC3CCCO3)c(=O)n2c1` (stereo not drawn), the inhibition was -79.5%.
